Results filed as inconclusive are left out. Calls of active or inactive are those of the source. Rule for the calls, unless noted: active = hit-call score of the fitted dose curve at least 0.9, where 1 is the maximum; inactive = score below 0.9.
Experiments:
[1] = ACEA_ER_80hr: ACEA Biosciences xCELLigence Real-Time Cell Analysis on Estrogen Receptor Agonism for Proliferation (AID 2282667; active = hit-call score of the fitted dose curve at least 0.9, where 1 is the maximum); settings: T47D proliferation, impedance (xCELLigence), 80 h
Procedure, shortened: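 Cell-growth kinetics were measured by impedance in T47D cells treated continuously with compound (top 100 uM final, 1:4 steps, 8 points). Activity at 80 h was scored as signal gain over the DMSO baseline.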

[2] = ATG_CRE_CIS: Attagene CIS-FACTORIAL HepG2 Assay for human cAMP Responsive Element (CRE) binding protein 3 (AID 2282926); settings: HepG2 CRE cis-reporter, Attagene multiplexed mRNA; actives raise or lower the signal
Procedure, shortened: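 Cells carrying cis-regulated reporter constructs respond through their own endogenous factors. After 24 h treatment, RNA is reverse-transcribed, amplified, labelled and sized by capillary electrophoresis; up- and down-regulation are both scored against vehicle.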

[3] = target: CCAAT/enhancer-binding protein beta (Homo sapiens) (UniProt P17676); test: ATG_C_EBP_CIS: Attagene CIS-FACTORIAL HepG2 Assay for human CCAAT/Enhancer Binding Protein (C/EBP) beta (AID 2282927); settings: HepG2 Attagene cis-factorial transcription factor reporter; actives raise or lower the signal
Procedure, shortened: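 Transiently transfected HepG2 (MRTU library, endogenous TF-driven promoters); 24 h dosing; total RNA → oligo(dT) RT → PCR → 6-FAM primer extension → HpaI digest → CE; fit bidirectionally vs DMSO.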

[4] = ATG_CMV_CIS: Attagene CIS-FACTORIAL HepG2 Assay for human CMV (Internal Marker) (AID 2282928); settings: HepG2 CMV promoter reporter, transcription factor profiling; actives raise or lower the signal;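 note: endpoint acts as a background internal control marker rather than a target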
Procedure, shortened: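 Fluorescence intensity of RT-PCR-derived reporter fragments, resolved by capillary electrophoresis, gives the signal. HepG2 liver cells bearing transfected cis-element reporters were treated 24 h; activity in either direction was fit relative to DMSO-treated controls.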

[5] = ATG_DR4_LXR_CIS: Attagene CIS-FACTORIAL HepG2 Assay for human Liver X Receptor (LXR), DR4 submotif (AID 2282929); settings: HepG2 Attagene DR4 cis-reporter, mRNA transcription; actives raise or lower the signal
Procedure, shortened: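 Endogenous factor activity at a DR4 cis-element is read as reporter mRNA in transiently transfected HepG2 cells. Exposure lasts 24 h; transcripts are amplified, fluorescently labelled and sized by capillary electrophoresis, with DMSO as baseline.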

[6] = target: Aryl hydrocarbon receptor (Homo sapiens) (UniProt P35869); test: ATG_Ahr_CIS: Attagene CIS-FACTORIAL HepG2 Assay for human Aryl Hydrocarbon Receptor (Ahr) (AID 2282930); settings: HepG2 AhR cis-factorial reporter transcription; actives raise or lower the signal
Procedure, shortened: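 Read-out: reporter mRNA quantified by RT-PCR with fluorescent primer extension and capillary electrophoresis. Human HepG2 liver cells carried transfected cis-promoter reporter units and were exposed to chemical for 24 h; gain or loss fitted relative to DMSO.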

[7] = ATG_AP_1_CIS: Attagene CIS-FACTORIAL HepG2 Assay for human Activator Protein 1 (AP-1) (AID 2282931); settings: HepG2 Attagene cis-factorial AP-1 reporter mRNA; actives raise or lower the signal
Procedure, shortened: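 Fluorescence of labelled PCR fragments separated by capillary electrophoresis gives reporter mRNA levels. HepG2 with transfected cis-regulated reporter units, 24 h exposure; DMSO serves as baseline for bidirectional curve fits.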

[8] = ATG_AP_2_CIS: Attagene CIS-FACTORIAL HepG2 Assay for human Activator Protein 2 (AP-2) (AID 2282932); settings: HepG2 AP-2 cis-reporter, Attagene transcription factor profiling; actives raise or lower the signal
Procedure, shortened: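 Liver-derived HepG2 line, cis-reporter system measuring endogenous factors; 24 h dosing; reporter mRNA detected by fluorescent RT-PCR and capillary electrophoresis.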

[9] = ATG_BRE_CIS: Attagene CIS-FACTORIAL HepG2 Assay for human Bone Morphogenetic Protein (BMP) Response Element (BRE) (AID 2282933); settings: HepG2 BMP response element reporter, Attagene transcription factor profiling; actives raise or lower the signal
Procedure, shortened: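 Multiplexed cis-reporter assay, HepG2, 24 h exposure. mRNA from reporter units quantified via RT-PCR/CE; DMSO baseline; bidirectional curve fit.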

[10] = target: Retinoic acid receptor alpha (Homo sapiens) (UniProt P10276); test: ATG_DR5_RAR_CIS: Attagene CIS-FACTORIAL HepG2 Assay for human Retinoic Acid Receptor Alpha (RARE), DR5 submotif (AID 2282934); settings: HepG2 Attagene cis-factorial RARE DR5 reporter, mRNA; actives raise or lower the signal;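 for AC50: reporter responds to endogenous RAR alpha beta and gamma in HepG2 not RARA alone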
Procedure, shortened: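 Read-out: DR5-driven reporter transcript measured by RT-PCR, 6-FAM primer extension, HpaI digest and capillary electrophoresis. Human HepG2 liver cells carry transiently transfected cis-element reporter constructs; dosing lasts 24 h. Gain or loss of signal fitted against DMSO baseline.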

[11] = target: Transcription factor E2F1 (Homo sapiens) (UniProt Q01094); test: ATG_E2F_CIS: Attagene CIS-FACTORIAL HepG2 Assay for human E2F Transcription Factor 1 (AID 2282935); settings: HepG2 Attagene cis-reporter, E2F reporter RNA transcripts; actives raise or lower the signal
Procedure, shortened: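 Liver-derived HepG2 cells expressing transfected promoter-driven reporter units received test chemical for 24 hours. Signal gains or losses were fitted bidirectionally against DMSO.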

[12] = ATG_E_Box_CIS: Attagene CIS-FACTORIAL HepG2 Assay for human Enhancer Box (E-box) (AID 2282936); settings: HepG2 E-box cis-reporter transcription, actives raise or lower the signal
Procedure, shortened: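 In this cell-based setup, HepG2 cells bearing transfected promoter-driven reporter units were exposed to chemicals for 24 h; reporter transcripts were amplified, 6-FAM-labelled, cut with HpaI and sized by capillary electrophoresis.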

[13] = ATG_M_61_CIS: Attagene CIS-FACTORIAL HepG2 Assay for M61 Transcription Factor (Internal Marker) (AID 2282937); settings: HepG2 Attagene CIS-FACTORIAL M61 internal marker reporter; actives raise or lower the signal
Procedure, shortened: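 This endpoint serves as an internal background control within a multiplexed HepG2 cis-reporter panel. Cells are exposed for 24 h; reporter mRNA is amplified, fluorescently labelled and sized by capillary electrophoresis, with DMSO as negative control.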

[14] = ATG_EGR_CIS: Attagene CIS-FACTORIAL HepG2 Assay for human Early Growth Response 1 (EGR1) (AID 2282938); settings: HepG2 Attagene CIS-FACTORIAL EGR reporter mRNA; actives raise or lower the signal
Procedure, shortened: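 HepG2, transient MRTU transfection (cis promoters), 24 h compound. RNA → RT (oligo-dT) → PCR → 6-FAM labelling → HpaI cut → CE fluorescence. Bidirectional fit, DMSO baseline.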

[15] = ATG_M_19_CIS: Attagene CIS-FACTORIAL HepG2 Assay for M19 Transcription Factor (Internal Marker) (AID 2282939); settings: HepG2 Attagene CIS-FACTORIAL M19 internal marker reporter; actives raise or lower the signal
Procedure, shortened: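 Signals come from fluorescence of labelled reporter-specific PCR fragments resolved by capillary electrophoresis, following 24 h treatment of HepG2 cells transfected with cis-promoter reporter units; activity was fitted in both directions relative to DMSO.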

[16] = ATG_ERE_CIS: Attagene CIS-FACTORIAL HepG2 Assay for Estrogen Response Element (ERE) (AID 2282940); settings: HepG2 ERE cis-reporter, Attagene RNA transcript; actives raise or lower the signal
Procedure, shortened: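 Fluorescence of capillary-separated, FAM-labelled reporter cDNA fragments indicates reporter mRNA levels in HepG2 cells exposed to chemicals for 24 h. Transient transfection with cis-regulated units; data fitted in both directions against DMSO.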

[17] = ATG_Ets_CIS: Attagene CIS-FACTORIAL HepG2 Assay for human Erythroblast Transformation Specific (ETS) (AID 2282941); settings: HepG2 ETS cis-reporter transcription, actives raise or lower the signal
Procedure, shortened: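 Multiplexed reporter transcript profiling: HepG2, 24 h treatment, total RNA to cDNA, PCR, 6-FAM labelling, HpaI cut, capillary electrophoresis. Gain- or loss-of-signal fitted against DMSO.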

[18] = target: Hepatocyte nuclear factor 3-beta (Homo sapiens) (UniProt Q9Y261); test: ATG_FoxA2_CIS: Attagene CIS-FACTORIAL HepG2 Assay for human Forkhead box A2 (FOXA2) (AID 2282942); settings: HepG2 cis-reporter transcription factor activity, 24 h; actives raise or lower the signal
Procedure, shortened: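 Cells: HepG2, transient multiplex reporter transfection. Exposure 24 h. Detection: reporter-specific RT-PCR, fluorescent labelling, restriction digest, capillary electrophoresis. Analysis: bidirectional curve fit, DMSO as negative control.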

[19] = ATG_FoxO_CIS: Attagene CIS-FACTORIAL HepG2 Assay for human Forkhead box O (FoxO) (AID 2282943); settings: HepG2 Attagene cis-reporter, FoxO element, mRNA; actives raise or lower the signal
Procedure, shortened: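 Read-out: fluorescence of 6-FAM-labelled reporter cDNA fragments resolved by capillary electrophoresis. Transiently transfected HepG2 cells were dosed for 24 h; activity fitted in both directions relative to DMSO controls.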

[20] = ATG_GATA_CIS: Attagene CIS-FACTORIAL HepG2 Assay for human GATA Binding Protein (AID 2282944); settings: HepG2 GATA cis-element reporter, Attagene multiplex mRNA; actives raise or lower the signal
Procedure, shortened: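 After transfecting HepG2 cells with multiple cis-regulated reporter units, chemicals are dosed for 24 h; isolated RNA undergoes RT-PCR and fluorescent labeling before capillary electrophoresis, with activity expressed against DMSO.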

Measured: AC50

Aryl hydrocarbon receptor (Homo sapiens), sequence (P35869 whole entry, looked up): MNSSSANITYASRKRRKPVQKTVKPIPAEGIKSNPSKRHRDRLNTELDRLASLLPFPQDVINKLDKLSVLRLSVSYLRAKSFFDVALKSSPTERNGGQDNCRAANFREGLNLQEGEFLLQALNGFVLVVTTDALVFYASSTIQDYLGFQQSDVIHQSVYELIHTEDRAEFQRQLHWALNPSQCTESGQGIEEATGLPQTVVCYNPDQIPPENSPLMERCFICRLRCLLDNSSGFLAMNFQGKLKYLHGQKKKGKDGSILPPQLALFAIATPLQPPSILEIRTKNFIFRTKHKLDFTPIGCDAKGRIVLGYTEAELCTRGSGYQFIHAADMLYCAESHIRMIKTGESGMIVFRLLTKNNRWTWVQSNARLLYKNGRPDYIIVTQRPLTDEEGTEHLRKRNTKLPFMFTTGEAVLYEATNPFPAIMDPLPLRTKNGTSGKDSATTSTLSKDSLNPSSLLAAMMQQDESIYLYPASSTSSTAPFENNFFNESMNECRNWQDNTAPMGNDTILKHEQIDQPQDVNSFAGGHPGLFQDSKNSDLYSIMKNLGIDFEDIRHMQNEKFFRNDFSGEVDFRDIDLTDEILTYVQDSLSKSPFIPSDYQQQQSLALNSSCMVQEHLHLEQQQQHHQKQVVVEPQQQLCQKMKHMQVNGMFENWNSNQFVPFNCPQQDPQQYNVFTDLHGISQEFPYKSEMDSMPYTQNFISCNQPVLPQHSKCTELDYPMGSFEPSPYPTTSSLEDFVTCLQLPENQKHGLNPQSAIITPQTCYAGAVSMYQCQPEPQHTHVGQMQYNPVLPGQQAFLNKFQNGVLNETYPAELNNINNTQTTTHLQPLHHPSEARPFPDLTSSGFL
Transcription factor E2F1 (Homo sapiens), sequence (Q01094 whole entry, looked up): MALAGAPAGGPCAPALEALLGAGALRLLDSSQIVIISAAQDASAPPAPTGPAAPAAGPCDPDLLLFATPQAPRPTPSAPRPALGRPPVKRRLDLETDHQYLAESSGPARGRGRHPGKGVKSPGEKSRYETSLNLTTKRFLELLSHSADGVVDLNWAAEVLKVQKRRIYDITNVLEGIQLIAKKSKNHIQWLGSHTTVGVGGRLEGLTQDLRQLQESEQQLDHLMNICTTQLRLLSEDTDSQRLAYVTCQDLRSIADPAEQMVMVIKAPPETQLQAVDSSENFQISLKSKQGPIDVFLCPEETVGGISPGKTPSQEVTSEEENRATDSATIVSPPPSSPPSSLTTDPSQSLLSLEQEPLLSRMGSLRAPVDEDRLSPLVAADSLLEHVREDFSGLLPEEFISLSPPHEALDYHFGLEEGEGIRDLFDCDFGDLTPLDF
CCAAT/enhancer-binding protein beta (Homo sapiens), sequence (P17676 whole entry, looked up): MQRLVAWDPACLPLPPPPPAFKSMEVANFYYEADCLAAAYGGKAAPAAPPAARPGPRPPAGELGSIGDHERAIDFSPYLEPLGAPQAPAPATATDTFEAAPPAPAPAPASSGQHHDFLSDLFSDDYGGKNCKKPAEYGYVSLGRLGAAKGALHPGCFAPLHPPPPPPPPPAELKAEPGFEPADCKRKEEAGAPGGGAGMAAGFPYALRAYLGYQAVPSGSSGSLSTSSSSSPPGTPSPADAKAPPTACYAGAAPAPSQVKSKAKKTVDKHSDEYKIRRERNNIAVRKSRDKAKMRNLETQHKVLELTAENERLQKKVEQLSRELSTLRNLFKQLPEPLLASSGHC
Hepatocyte nuclear factor 3-beta (Homo sapiens), sequence (Q9Y261 whole entry, looked up): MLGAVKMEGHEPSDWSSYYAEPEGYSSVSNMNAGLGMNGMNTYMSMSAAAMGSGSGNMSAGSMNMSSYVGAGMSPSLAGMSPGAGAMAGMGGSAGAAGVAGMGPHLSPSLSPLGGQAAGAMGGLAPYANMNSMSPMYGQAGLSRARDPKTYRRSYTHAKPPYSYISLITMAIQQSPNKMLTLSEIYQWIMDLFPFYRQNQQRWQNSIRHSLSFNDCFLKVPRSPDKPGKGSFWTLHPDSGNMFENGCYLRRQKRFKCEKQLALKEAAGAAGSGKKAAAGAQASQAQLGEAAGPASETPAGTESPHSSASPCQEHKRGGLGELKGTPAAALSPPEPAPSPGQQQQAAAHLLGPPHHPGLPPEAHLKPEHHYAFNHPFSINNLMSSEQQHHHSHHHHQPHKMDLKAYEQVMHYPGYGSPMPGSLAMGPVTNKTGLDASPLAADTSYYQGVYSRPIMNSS
Retinoic acid receptor alpha (Homo sapiens), sequence (P10276 whole entry, looked up): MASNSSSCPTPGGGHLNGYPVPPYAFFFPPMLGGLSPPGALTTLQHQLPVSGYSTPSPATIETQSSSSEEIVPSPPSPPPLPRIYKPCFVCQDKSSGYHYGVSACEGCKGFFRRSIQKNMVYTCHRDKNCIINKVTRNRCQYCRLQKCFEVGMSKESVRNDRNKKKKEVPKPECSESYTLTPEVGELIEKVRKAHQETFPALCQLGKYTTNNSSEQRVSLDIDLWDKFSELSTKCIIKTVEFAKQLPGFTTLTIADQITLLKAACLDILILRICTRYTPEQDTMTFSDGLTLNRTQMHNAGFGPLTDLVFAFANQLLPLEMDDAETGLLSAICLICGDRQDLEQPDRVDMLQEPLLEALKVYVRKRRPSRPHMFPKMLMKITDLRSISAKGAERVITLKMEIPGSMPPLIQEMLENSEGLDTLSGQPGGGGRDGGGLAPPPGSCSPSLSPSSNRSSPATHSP

CCCCCCCCn1sc(Cl)c(Cl)c1=O
active: [1] 23 nM | [6] 6.89 µM | [7] 13.8 µM | [8] 11.1 µM | [10] 5.39 µM | [16] 11.1 µM | [17] 6.69 µM | [18] 8.19 µM | [20] 20.5 µM
inactive: all other assays above

NS(=O)(=O)C(F)(F)C(F)(F)C(F)(F)C(F)(F)C(F)(F)C(F)(F)F
active: [16] 41.4 µM
inactive: all other assays above

O=C(O)CCC(F)(F)C(F)(F)C(F)(F)F
not listed: [15]
inactive: all other assays above

O=C(F)C1(F)C(F)(F)C(F)(F)C(F)(F)C(F)(F)C1(F)F
not listed: [16]
inactive: all other assays above

OCC(F)(F)C(F)(F)C(F)(F)C(F)(F)C(F)(F)C(F)(F)C(F)(F)C(F)(F)CO
active: [1] 188 nM | [16] 0.163 µM
inactive: all other assays above

CSc1ccc(O)cc1C
active: [16] 31.7 µM
not listed: [15]
inactive: all other assays above

OCC(O)CC(F)(F)C(F)(F)C(F)(F)C(F)(F)F (configuration not stated)
not listed: [16]
inactive: all other assays above

COCCOCCC[Si](C)(O[Si](C)(C)C)O[Si](C)(C)C
active: [1] 437 nM | [5] 54.1 µM | [7] 1.53 µM | [8] 60.1 µM | [9] 9.13 µM | [10] 8.84 µM
not listed: [15]
inactive: all other assays above

CCCCCC/C=C/CCCCCCCC(=O)O
not listed: [15]
inactive: all other assays above

Cc1cc(O)c(C(C)(C)C)cc1C(C)(C)C
active: [4] 9.14 µM | [7] 11.1 µM | [12] 13.9 µM
not listed: [16]
inactive: all other assays above

CCc1cccc(C)c1N(C(=O)C(=O)O)C(C)COC (configuration not stated)
inactive: all assays above

Cc1ccc(O)c(-n2nc3ccccc3n2)c1
active: [6] 7.41 µM | [16] 10.4 µM
inactive: all other assays above

CC(C)CCCC(C)CCO (configuration not stated)
not listed: [15]
inactive: all other assays above

Cc1cnccn1
active: [6] 0.0965 µM
inactive: all other assays above
